Screening results deposited in PubChem by National Center for Advancing Translational Sciences (NCATS).
Shown are actives, neighbours in structure and some others; about 18% of the full set was active somewhere.
DT40 TDP1 CPT – DT40-hTDP1 cell growth loss with CPT; chicken DT40 Tdp1-/-;hTDP1 cells + 20 nM CPT, ATP luminescence, 48 h; Potency, µM (titrated, usually from 46.2 µM), for the others: top-dose activity change, negative = growth inhibition, hits mostly inhibitors; 420,000 tested, 12% active; AID 686979; further: potency means the concentration at half of the fitted maximal effect; nearly all actives have a fitted effect of over 55% in size
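Cell growth measured by CellTiter-Glo luminescence after a minimum 48 h, 37 C compound exposure with 20 nM CPT in Tdp1-knockout DT40 cells stably expressing hTDP1, seeded 400/well; qHTS titration format.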
RORg inh – ROR gamma (mouse) transcription inhibition. P51450. Drosophila S2 Gal4-RORgamma UAS-luciferase reporter, 20 h. Potency, µM (titrated, usually from 53.6 µM), for the others: at the top dose activity change, negative = inhibition, most hits filed as inhibitors. 310,000 tested, 5.4% active. AID 2551; further: potency means the concentration at half of the fitted maximal effect; nearly all actives have a fitted effect of over 60% in size
Target sequence (P51450 whole entry, looked up, the tested form may be a part): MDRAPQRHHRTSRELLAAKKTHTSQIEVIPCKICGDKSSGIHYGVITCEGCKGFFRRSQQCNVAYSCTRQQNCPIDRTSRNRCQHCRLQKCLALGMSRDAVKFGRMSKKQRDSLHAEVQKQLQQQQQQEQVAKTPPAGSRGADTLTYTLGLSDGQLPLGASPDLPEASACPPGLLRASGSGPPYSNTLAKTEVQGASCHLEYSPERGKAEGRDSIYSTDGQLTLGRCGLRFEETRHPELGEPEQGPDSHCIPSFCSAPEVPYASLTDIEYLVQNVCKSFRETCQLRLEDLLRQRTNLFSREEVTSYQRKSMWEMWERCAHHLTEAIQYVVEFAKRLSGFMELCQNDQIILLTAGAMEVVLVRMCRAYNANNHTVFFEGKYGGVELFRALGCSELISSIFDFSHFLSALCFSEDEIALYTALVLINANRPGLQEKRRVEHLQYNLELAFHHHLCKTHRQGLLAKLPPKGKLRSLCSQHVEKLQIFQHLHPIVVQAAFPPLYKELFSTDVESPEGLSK
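Compounds are pin-transferred onto Drosophila Schneider cells expressing a copper-inducible Gal4–ROR gamma transactivation domain fusion. After 1 hr, copper sulfate is added to 700 uM final; luciferase is read 20 hr later.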
TDP1 cell noCPT – qHTS for Inhibitors of human tyrosyl-DNA phosphodiesterase 1 (TDP1): qHTS in cells in absence of CPT; AID 686978, 2013; Potency, µM (series often up to 46.2 µM), for inactives: at the top dose activity change, negative = growth inhibition, hits mostly inhibitors; 420,000 tested, 15% active; DT40 Tdp1-/- hTDP1 cells, no CPT, ATP luminescence, 48 h; further: potency means the concentration at half of the fitted maximal effect; nearly all actives have a fitted effect of over 55% in size
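No-CPT arm: Tdp1-/-;hTDP1 DT40 cells (400/well) plus compounds, incubated ≥48 hr at 37 °C. Readout CellTiter-Glo luminescence.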
LDHA block – blocks human lactate dehydrogenase A. P00338. purified LDHA, NADH/diaphorase-resazurin fluorescence; active compounds read low. activity change, % (values are at about 110 or 230 µM). 480,000 tested, 0.15% active; in the data active means activity change below about -30%; inconclusive means mostly about -25% to -30%;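 further: plate controls were DMSO wells for no effect and wells without enzyme for full effect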
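Remaining NADH was detected by diaphorase (0.133 mg/mL) converting 37 µM resazurin to fluorescent resorufin, read at 0 and 20 minutes. The preceding 5-minute room-temperature reaction used 2 nM LDHA, 0.2 mM sodium pyruvate and 0.06 mM NADH at pH 7.4.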
VP16 counter – inhibits Gal4-VP16 luciferase reporter, ROR gamma counter-screen; Drosophila S2 Gal4-VP16 UAS-luciferase, luminescence, 20 h; Potency, µM (highest dose often 53.6 µM), for inactives: top-dose activity, negative = inhibition, most hits filed as inhibitors; 310,000 tested, 3.5% active; AID 2546;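 further: Gal4-VP16 expression switched on by copper sulfate through the metallothionein promoter; potency means the concentration at half of the fitted maximal effect; nearly all actives have a fitted effect of over 50% in size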
IL1B secr inh – inhibitors of inflammasome signaling (IL-1 beta secretion); AID 743279; THP-1 LPS/ATP IL-1B secretion, AlphaLISA, 16 h; active compounds read low; 360,000 tested, 4.7% active; activity change, % at 57.5 µM; in the data active means activity change below about -50%; inconclusive means mostly about -30% to -49%
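Secreted IL-1B measured by AlphaLISA bead assay after 16 h compound exposure of THP-1 cells; compounds (final up to 57.5 uM) added 1 h before LPS (250 ng/mL) and ATP (1.25 mM) stimulation; lower signal means less secretion.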
Numbers without * were called inactive; ? = inconclusive; · = no result given; [ ] = remark or other dose. Unless noted, the call rests on the fitted dose curve; in most records, active means well fitted curve in the direction sought with a large enough effect; inconclusive means small, poorly fitted or top-dose-only effect, or another doubt; inactive means no such curve, though single readings can be large; an effect the other way counts as inactive or inconclusive. Unless noted, on the % scale 0 is the no-effect control and ±100 the full control effect.

SMILES | DT40 TDP1 CPT | RORg inh | TDP1 cell noCPT | LDHA block | VP16 counter | IL1B secr inh
CCOC(=O)[C@]12CCCC=C1N(CCc1ccc(OC)c(OC)c1)C(=O)[C@H](CC(=O)NCCc1ccccc1OC)C2 | 13µM* | · | 16µM* | 2 | · | -3
O=C(Nc1c(Cl)cc(Cl)cc1C(=O)NCc1cccnc1)c1ccc(Cl)cc1Cl | -22% | -4% | ? | -5 | 0% | 27
O=C(O)c1ccccc1-c1ccccc1C(=O)Nc1ccc(F)cc1 | 10% | 11% | -11% | -16 | 4% | -13
CCC(C)(C)NC(=O)C1CCC(CNS(=O)(=O)c2ccc3c(c2)CC(C)N3C(C)=O)CC1 (stereo unspecified) | 16µM* | · | 12µM* | -3 | · | ·
O=C(CN1CCN(c2cccc(Cl)c2)CC1)NC1CCS(=O)(=O)C1 (stereo unspecified) | · | · | · | -9 | · | ·
CC(=O)N1c2ccc(S(=O)(=O)N3CCCC3C(=O)NCc3ccccc3Cl)cc2CC1C (stereo unspecified) | ? | 6.3µM* | ? | 3 | -5% | -18
Cc1ccc(N(CCCCN2C(=O)c3ccccc3C2=O)C(=O)c2ccc(Cl)s2)cc1 | ? | 11% | ? | -6 | -4% | -11
O=C1NC(=S)S/C1=C\c1cc2ccccc2nc1N1CCCCC1 | 21µM* | 4% | 21µM* | 0 | 1% | 63
Cc1ccc(NC(=O)c2cc(-c3ccco3)on2)cc1C | ? | 27% | ? | 3 | 1% | -12
Cc1cccc(NC(=O)N(Cc2cccs2)C2CC2)c1 | · | · | · | -9 | · | ·
Cc1ccc2c(Br)cc(Br)c(O)c2n1 | 7.5µM* | 0.25µM* | 8.4µM* | · | 0.71µM* | ·
Cc1ccc(CN2CCN(C(=O)CC(C)(C)C)CC2)cc1 | · | · | · | -4 | · | ·
CN(CC(=O)Nc1ccc(Cl)c(Cl)c1)S(=O)(=O)Cc1ccc(F)cc1 | · | · | · | 0 | · | ·
Cc1c(C(=O)N2CCC(C(=O)Nc3ccc4c(c3)OCO4)CC2)oc2ccc(F)cc12 | · | · | · | -6 | · | ·
CCc1ccc(OCC(=O)Nc2c(C)ccc3nsnc23)cc1 | · | · | · | 4 | · | ·
COC(=O)c1c(C)[nH]c(C(=O)C(C)Nc2ccc(OC)cc2OC)c1C (stereo unspecified) | · | · | · | 10 | · | ·
O=C(O)CCC(=O)N1N=C(c2ccsc2)CC1c1ccc(Br)cc1 (stereo unspecified) | · | · | · | 0 | · | ·
O=C(Nc1ccc([N+](=O)[O-])cc1)Nc1ccc(Cl)cc1F | 2.6µM* | 12% | 1.6µM* | -8 | -14% | -93*
CCOC(=O)c1c(NC(=O)c2ccoc2C)sc(C)c1C | -9% | -13% | 21µM* | -14 | -3% | 0
CCC1Oc2ccc(C)cc2N(CC(=O)N(Cc2ccc(C)o2)C2CC(C)(C)NC(C)(C)C2)C1=O (stereo unspecified) | 18µM* | ? | ? | -2 | -3% | ·
O=S(Cc1ccc(Cl)cc1)Cc1cccc(Cl)c1 (stereo unspecified) | · | · | · | -1 | · | ·
Cc1ccc(NC(=O)c2cnn3c(C(F)F)cc(-c4ccccc4)nc23)c(C)c1 | -2% | · | 18µM* | -3 | · | ·
Cc1cc(C)c2nc(NC(=O)C3CC(=O)N(Cc4ccco4)C3)sc2c1 (stereo unspecified) | ? | ? | ? | -1 | -12%[10 µM] | -71*
Cc1noc(C)c1-c1ccc2ncnc(NCc3cccs3)c2c1 | 12µM* | -19% | 23µM* | · | -8% | ·
Cc1ccc(-c2nc3c4ccccc4ccn3c2CC2CCCCC2)cc1 | ? | · | -29% | 5 | · | 22
SMILES | DT40 TDP1 CPT | RORg inh | TDP1 cell noCPT | LDHA block | VP16 counter | IL1B secr inh
O=C(NCC(=O)N1CCC(Cc2ccccc2)CC1)c1ccccc1F | ? | · | 21µM* | -11 | · | ?
COc1cc2c(c(OC)c1OC)-c1ccc(OC)c(=O)cc1[C@@H](N(C)CC#CCO)CC2 | 0.21µM* | -15% | 0.18µM* | 3 | -1% | 48
COc1ccc(S(=O)(=O)CCC(=O)N2CCN(c3ccc([N+](=O)[O-])cc3)CC2)cc1 | 10µM* | ? | 3.7µM* | -21 | ? | ?
Cc1ccc(C(=O)c2sc(Nc3cccc(F)c3)nc2N)c(C)c1 | · | · | · | 8 | · | ·
O=C(Cn1ncc2c([nH]c3ccccc32)c1=O)NCCc1ccc(Cl)cc1 | -3% | 19% | -12% | -1 | -9% | -9
CC(=O)c1cccc(NC(=O)c2ccc(S(=O)(=O)N3CCCC3)cc2)c1 | 0% | 43% | ? | -12 | 1% | -1
COC(=O)NC(NC(=S)Nc1cccc(C)c1)C(Cl)(Cl)Cl (stereo unspecified) | 0% | -14% | ? | -5 | -20% | -17
NC(=O)CC(NC(=O)Cc1cccc2ccccc12)c1ccc(NCCc2ccccc2F)c([N+](=O)[O-])c1 (stereo unspecified) | 21µM* | -21% | ? | 7 | 0% | 20
CCOc1ccccc1NC(=O)c1ccccc1-c1ccccc1 | ? | 44% | 23µM* | -1 | 2% | 34
Cc1nc(N2CCN(C(=O)C(N)=O)CC2)c(C#N)c2c1CCCC2 | · | · | · | 7 | · | ·
